Assay results: PubChem BioAssay AID624351 (Southern Research Specialized Biocontainment Screening …, 2012)
Out of some 2,400 compounds screened, about 1,400 (58%) were called active.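 How the source made its calls: active means inhibition of 30% or more at any tested dose; inconclusive means primary hits over the limit that were never retested; inactive means the rest.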 The set was probably picked from earlier hits. Some of the results follow.

Test: ADP Hunter readout inhibition without MgcRacGAP – biochemical, coupled enzyme counter-screen, artefact control for MgcRacGAP inhibitor project, dose response (AID 624351);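 further: signal is the ADP detection kit reading of free GDP without any GAP enzyme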;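 on inhibition: 0% = median positive control wells and 100% = median negative control wells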
Conditions: fluorescence, no MgcRacGAP; series mostly up to 80 µM; inhibition: at the top concentration

Row | SMILES | IC50 | inhibition
1 | CCN(CC)CCOc1ccc2c(c1)C(=NNC(=O)c1ccccn1)c1cc(OCCN(CC)CC)ccc1-2 | – | 25.5% (inactive)
2 | O=C(CN1CCN(c2ccccn2)CC1)Nc1ccc(F)cc1 | – | 25.8% (inactive)
3 | O=C(CN1CCN(C2CCCCC2)CC1)Nc1ccccc1-c1ccccc1 | – | 27.4% (inactive)
4 | Oc1ccc(NCc2ccccc2OCc2ccccc2F)cc1 | – | -18.7% (inactive)
5 | Cc1ccccc1OCCN1CCCC1 | – | 14.1% (inactive)
6 | O=C1CSC(=Nc2ccc(O)cc2)N1c1ccc(O)cc1 | 56.7 µM (active) | –
7 | CCn1c(-c2ccccc2)csc1=Nc1ccc(O)cc1 | 35.8 µM (active) | –
8 | COc1cc(/C=C2/C(=O)ON=C2c2ccccc2)ccc1O | – | 22.2% (inactive)
9 | Cc1ccc(/C=N/Nc2ccc(Cl)c(C(=O)O)c2)s1 | 67.4 µM (active) | –
10 | CCOCCCn1c(=O)c2ccccc2n2c(=S)[nH]nc12 | 16.1 µM (active) | –
11 | Nc1ccc2c(c1)C(=O)c1cc(N)c(Cl)cc1-2 | 49.2 µM (active) | –
12 | CCN(CC)c1ccc(/C=C2/SC(=O)N(C(C)C)C2=O)o1 | 58.5 µM (active) | –
13 | COc1cc(-c2cc(-c3ccc(O)cc3)nc(N)c2C#N)ccc1O | 51.6 µM (active) | –
14 | Oc1ccc(-c2csc(Nc3ccccn3)n2)cc1 | 79.7 µM (active) | –
15 | CCOc1ccc(C2NC(=O)C(C#N)=C(S)N2c2cccc(C)c2)cc1OC (centres undefined) | – | 3.96% (inactive)
16 | Cc1ccc(-c2n[nH]c(=S)n2/N=C/c2ccc(C(=O)O)cc2)cc1 | 69.7 µM (active) | –
17 | N#C/C(=C\c1ccc(N2CCOCC2)o1)c1nc2ccccc2[nH]1 | 13.5 µM (active) | –
18 | Nc1nc(=S)ss1 | – | -3.59% (inactive)
19 | OCCN1CCN(CC(O)COC(c2ccc(F)cc2)c2ccc(F)cc2)CC1 (centres undefined) | – | 18.1% (inactive)
20 | COc1cc(/C=C(\C#N)C(=O)Nc2ccc3c(c2)OCCO3)ccc1O | 32.5 µM (active) | –
21 | CCOC(=O)c1sc(=S)[nH]c1C | 46 µM (active) | –
22 | O=C(Nc1ccc(O)cc1)c1ccc(C(=O)c2ccccc2)o1 | 26.1 µM (active) | –
23 | COc1cc(CN2CCC(C(=O)NC3CCCC3)CC2)cc(Br)c1O | – | 7.21% (inactive)

Row | SMILES | IC50 | inhibition
24 | Cc1[nH]n(-c2cccc(Cl)c2)c(=O)c1-c1ccc(Cl)cc1 | 77.2 µM (active) | –
25 | O=C(NC(=S)Nc1ccc(O)cc1)C1CCCC1 | 31.8 µM (active) | –
26 | CSc1ccc(CN2CCC(C(=O)NCc3ccc(C)cc3)CC2)cc1 | – | 21.7% (inactive)
27 | CCn1c(=S)[nH]c2c(=O)n(C)c(=O)n(C)c21 | 18.9 µM (active) | –
28 | CN(CCOc1ccc(Cl)c(Cl)c1)Cc1ccccc1 | – | 7.09% (inactive)
29 | COc1ccc(CN2CCCN(C)CC2)c(OC)c1C | – | 16.2% (inactive)
30 | O=C(Nc1ccc(Oc2nnc(-c3ccccc3)c3ccccc23)cc1)c1ccccc1 | – | 6.04% (inactive)
31 | COc1cc(OC)c(CN2CCCN(C)CC2)cc1Br | – | 21% (inactive)
32 | O=C(O)CN1C(=O)/C(=C/c2ccc(SCc3ccccc3)o2)SC1=S | – | -9.9% (inactive)
33 | C#CCOCCOCCOCCNc1nc(N2CCN(C(=O)[C@H](CCCCN)n3cc(CN)nn3)CC2)nc(N2CCN(C(=O)[C@H](CCCCN)n3cc(CN)nn3)CC2)n1 | – | 3.07% (inactive)
34 | CC1(C)CC(=O)C(C(C2=C(O)CC(C)(C)CC2=O)c2cccs2)C(=O)C1 (centres undefined) | – | 1.47% (inactive)
35 | O=C(CSc1nnnn1-c1ccc(F)cc1)c1ccc(O)c(O)c1 | 77.2 µM (active) | –
36 | CC(=O)Nc1ccc(Oc2nc(-c3ccccn3)nc3ccccc23)cc1 | 26.7 µM (active) | –
37 | CCN(CC)c1ccc(NC(=O)COC(=O)Cc2ccsc2)cc1 | 42.9 µM (active) | –
38 | COCCNC(=O)Cn1cc(/C=N/NC(=O)c2ccc(Oc3ccc(O)cc3)cc2)c2ccccc21 | 44.8 µM (active) | –
39 | COc1cc(/C=N\NC(=O)CNC(=O)C(c2ccccc2)c2ccccc2)ccc1O | 50.6 µM (active) | –
40 | N#CC1=C(S)N(c2ccc(F)cc2)C(c2ccco2)NC1=O (centres undefined) | – | -0.4% (inactive)
41 | COc1ccc(/C=C2\C(=O)NC(=O)c3ccccc32)cc1OC | – | -4.57% (inactive)
42 | CCN1CCN(Cc2ccc(NC(=O)c3ccc(C)c(/C=C/c4cnc(Nc5cc(N6CCNCC6)nc(C)n5)cn4)c3)cc2C(F)(F)F)CC1 | – | -0.63% (inactive)
43 | O=C(CNC(=O)c1cccnc1)N/N=C/c1ccc(O)cc1O | 82 µM (active) | –
44 | COc1ccc(N2CCC(CNC(=O)Nc3ccc(C)c(C)c3)C2)cc1 (centres undefined) | – | 10.1% (inactive)
45 | CC1NC(C)c2c(ccc3ccccc23)O1 (centres undefined) | – | 20.8% (inactive)
46 | COCCCNC1=C(C#N)C(=O)NC(c2cccs2)S1 (centres undefined) | – | 0.96% (inactive)

Row | SMILES | IC50 | inhibition
47 | COc1cc(/C=N/NC(=O)C(=O)Nc2ccccn2)ccc1O | 27.8 µM (active) | –
48 | COC(=O)c1ccc2c(c1)C(C)(C)C(/C=C/c1ccccc1O)=[N+]2C | – | 23.1% (inactive)
49 | CCOc1cc(/C=N/Nc2ncnc(Cl)c2N)ccc1O | 30.7 µM (active) | –
50 | Cc1ccc(C)c(S(=O)(=O)N2CCN(CC(=O)N3CCc4ccccc4C3)CC2)c1 | – | 24.3% (inactive)
51 | Cc1nc(C)c(CC(=O)N/N=C/c2ccc(O)cc2)c(=O)[nH]1 | 75.8 µM (active) | –
52 | CC/C(=C\c1ccc(N(C)C)cc1)c1ccncc1 | 29.7 µM (active) | –
53 | C/C=C/c1ccc(OCCCCN(C)Cc2ccccc2)c(OC)c1 | – | -10.9% (inactive)
54 | CC1(C)CC(=O)C=C(Nc2ccc(O)cc2)C1 | 25.9 µM (active) | –
55 | COc1ccc(CNCC(=O)Nc2ccccc2-n2cccc2)cc1 | – | 8.24% (inactive)
56 | CCCCn1c(SCC(=O)c2ccc(O)c(O)c2)nc2ccsc2c1=O | 45.9 µM (active) | –
57 | C/C=C(\C)CN1CCN(c2ccc(C)cc2)CC1 | – | 14.8% (inactive)
58 | C/C=C/C=C/C(=O)[C@@H]1[C@@H]([C@]2(C)OC(=O)C(C)=C2O)[C@H]2/C(=C(O)/C=C/C=C/C)C(=O)[C@]1(C)C(=O)C2(C)O (some centres undefined) | – | -21.4% (inactive)
59 | CCN(CC)CCn1c2ccccc2c(=O)c2c(O)ccc(O)c21 | – | -1.29% (inactive)
60 | COc1ccc(CN2CCN(Cc3ccc(Br)cc3)CC2)c(OC)c1OC | – | 25.7% (inactive)
61 | Oc1ccc(C2=Nn3c(nnc3-c3ccco3)SC2)cc1O | 14.2 µM (active) | –
62 | Cn1ccc(=Nc2ccc(NC(=O)c3ccc(N=c4ccn(C)c5ccc([N+](=O)[O-])cc45)cc3)cc2)cc1 | – | 6.89% (inactive)
63 | Fc1ccc(CNCc2ccccc2Cl)cc1 | – | 16.5% (inactive)
64 | O=C1C(Nc2ccc(O)cc2)=C/C(=N/S(=O)(=O)c2cccs2)c2ccccc21 | 50.8 µM (active) | –
65 | Cc1cccc(NC2=C(C#N)C(=O)NC3(CCCC3)S2)c1 | – | 0.64% (inactive)
66 | COc1cc(CN2CCC(C(=O)N3CCN(c4ccccc4F)CC3)CC2)ccc1O | – | 20.6% (inactive)
67 | Cc1ccc(/C=C2/C(=O)ON=C2c2ccccc2)o1 | – | -8.72% (inactive)
68 | COc1ccc(NC(=S)Nc2cccc3ccccc23)cc1OC | – | 27.8% (inactive)
69 | Cc1c(N(C)C)nc2ccccc2c1N | – | 21.5% (inactive)

Row | SMILES | IC50 | inhibition
70 | O=C1NN(c2ccccc2)C(=O)C1=Cc1ccccc1O | – | 1.15% (inactive)
71 | Cc1ccc(NC(=O)CN2CCN(C)CC2)cc1Br | – | 20.3% (inactive)
72 | CCCS(=O)(=O)N1CCN(Cc2ccco2)CC1 | – | 15.8% (inactive)
73 | O=C(/C=C\c1ccco1)c1ccc(NC(=O)c2ccco2)cc1 | – | -1.43% (inactive)
74 | CCOc1cc(/C=N/N2CCN(Cc3ccccc3)CC2)ccc1O | 78.5 µM (active) | –
75 | O=C1/C(=C\c2ccc(O)c(O)c2)N=C2CCCCCN12 | 18.3 µM (active) | –
76 | Cc1cc(/C=C2\SC(=S)NC2=O)c(C)[nH]1 | – | 10.3% (inactive)
77 | C/C(CC(=O)Nc1ccc(N(C)C)cc1)=N\NC(=O)c1ccc([N+](=O)[O-])cc1Cl | 61.6 µM (active) | –
78 | O=C(N/N=C/c1ccc(O)cc1)Nc1cccc2nsnc12 | 61.4 µM (active) | –
79 | CC(C)CN(Cc1c(O)ccc2ccccc12)CC(C)C | 53.2 µM (active) | –
80 | Nc1ccc(Cn2ccc3c4c(N)nc(N)nc4ccc32)cc1 | – | 3.98% (inactive)
81 | Cc1cc(OCCCN2CCN(Cc3ccccc3)CC2)ccc1[N+](=O)[O-] | – | 24.2% (inactive)
82 | Cc1ccc(S(=O)(=O)Nc2ccc(N(C)C)cc2)cc1 | 31.3 µM (active) | –
83 | O=C(/C(=C/c1ccccc1)n1cncn1)c1ccc(Cl)cc1Cl | – | -3.68% (inactive)
84 | COc1ccc(CN2CCN(Cc3ccco3)CC2)cc1OC | – | 25.7% (inactive)
85 | C(=N\N1CCOCC1)/c1nc(-c2ccccc2)n2ccccc12 | 25.7 µM (active) | –
86 | c1ccc(CNC23CC4CC(CC(C4)C2)C3)nc1 | – | 17.5% (inactive)
87 | CC(=O)Nc1n[nH]c(=S)s1 | 48.7 µM (active) | –
88 | O=C1C(=Cc2ccco2)CCC1=Cc1ccco1 | – | -16.6% [at 10 µM] (inactive)
89 | Nc1cc(Cc2ccccc2)ccc1O | 24.1 µM (active) | –
90 | CC(=O)N1CCN(c2ccc(NCc3ccc(Br)o3)cc2)CC1 | 12.4 µM (active) | –
91 | CCOC(=O)c1[nH]c2cc(OC)c(OC)cc2c1N | 31.3 µM (active) | –
92 | CCC(=O)c1ccccc1OCCN1CCN(CC)CC1 | – | 23.5% (inactive)

Row | SMILES | IC50 | inhibition
93 | O=S1(=O)N=C(Nc2ccc(O)cc2)c2ccccc21 | 29.2 µM (active) | –
94 | S=c1[nH]nc(-c2cccnc2)n1/N=C/c1cccs1 | 42.7 µM (active) | –
95 | COc1cc(/C=N/NC(=O)c2cc[n+]([O-])cc2)ccc1O | 35.7 µM (active) | –
96 | CC1CN(CCCCN2C(=O)c3ccccc3C2=O)CC(C)O1 (centres undefined) | – | 16.3% (inactive)
97 | O=C(Nc1ccc(N2CCCCC2)cc1)c1ccccc1 | – | 26.5% (inactive)
98 | Oc1ccc2ccc(Cl)cc2c1 | 53.9 µM (active) | –
99 | CN(C)c1ccc(N=C/C=C2/N(C)c3ccccc3C2(C)C)cc1 | 20.6 µM (active) | –
100 | c1cc2c(cc1NC1CCCCCC1)OCO2 | 45.1 µM (active) | –
101 | CCN(CC)c1ccc(NS(=O)(=O)c2ccc(-c3ccc(=O)[nH]n3)o2)c(C)c1 | – | 7.93% (inactive)
102 | CCOc1cc(/C=C2\SC(N3CCCC(C)C3)=NC2=O)ccc1O (centres undefined) | 33.4 µM (active) | –
103 | O=C(CNS(=O)(=O)c1ccccc1)N/N=C/c1ccc(O)cc1 | 61.6 µM (active) | –
104 | Cc1ccc(N2CC(C(=O)Nc3ccc(N(C)C)cc3)CC2=O)cc1C (centres undefined) | 62.4 µM (active) | –
105 | Cc1ccc(NC(=O)CN2CCC(Cc3ccccc3)CC2)cc1S(=O)(=O)N(C)C | – | 7.91% (inactive)
106 | C=CCSC1=N/C(=C\C=C\c2ccco2)C(=O)S1 | – | -7.09% (inactive)
107 | Cc1c(NC(=S)N/N=C/c2ccc(O)cc2)c(=O)n(-c2ccccc2)n1C | 68.4 µM (active) | –
108 | O=C1c2cccc(NCCNCCO)c2C(=O)c2cccc(NCCNCCO)c21 | – | 15.9% (inactive)
109 | CCn1c(=O)c2c3c(sc2n2c(=S)[nH]nc12)CCC3 | 25 µM (active) | –
110 | CC1CCCN(CCOc2ccc3ccccc3c2Br)C1 (centres undefined) | – | 10.3% (inactive)
111 | COc1ccccc1N1CCN(CCCOc2ccc(F)cc2)CC1 | – | 19.5% (inactive)
112 | Cc1ccn2c(=S)[nH]nc2c1 | 46.7 µM (active) | –
113 | CC(=O)N1CCN(c2ccc(NCc3ccc(C(C)C)cc3)cc2)CC1 | 8.85 µM (active) | –
114 | Nc1ccc(C(=O)N/N=C/c2ccc(N3CCOCC3)s2)cc1 | 19.5 µM (active) | –
